Data: PubChem BioAssay (NCI)
The panel holds about 83,000 compounds, 20% with a hit somewhere; the sample as a whole holds those more often.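 Percent growth is the endpoint: 0 to 100 indicates growth inhibition (40 means 60% inhibition), 0 means no net growth, and negative values indicate cell death.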 Values without a mark were called inactive. Calls of active or inactive are those of the source. The calls were made as follows: active = growth percent below 10; inactive = the rest.

System: HL-60(TB) leukemia
Assay: NCI-60 one-dose screen, 48 h (100 = growth as untreated, 0 = no growth, -100 = all killed)
Details: 10 µM unless noted

Question: Which growth does the source give for CCN1CCN(C(=O)[C@]23CCC(C)(C)C[C@@H]2C2=CC[C@@H]4[C@@]5(C)CCC(=O)C(C)(C)[C@@H]5CC[C@@]4(C)[C@]2(C)CC3)CC1 here?
Answer: -35.8% (active)

Question: For CC1(C)CC(=O)NC1=O, which growth is on record?
Answer: 111%

Question: For COc1cc(-c2nc3cc(Cl)c(Cl)cc3[nH]2)ccc1OCC(=O)N=Nc1c(O)[nH]c2ccc([N+](=O)[O-])cc12, which growth is on record?
Answer: 94.9%

Question: CCCCCCOc1ccc(C2(Cl)c3ccccc3N(C)c3ccccc32)cc1 was tested. Which growth did it give?
Answer: 65.4%

Question: For COc1ccc(/C=C2\C(=O)N=C3N2NC(c2cc(Br)ccc2O)C=C(C)N3c2ccccc2)cc1 (configuration not stated), which growth is on record?
Answer: 99%

Question: How did the growth turn out when O=C(C[P+](c1ccccc1)(c1ccccc1)c1ccccc1)C[P+](c1ccccc1)(c1ccccc1)c1ccccc1 was run?
Answer: -43.6% (active)

Question: How did the growth turn out when COc1cc(NC(=O)C#Cc2ccccc2)c(OC)cc1Cl was run?
Answer: 42.7%

Question: For C=CCCCCOc1cccc(/C=C2\N=C3SCCCN3C2=O)c1, which growth is on record?
Answer: 94.9%

Question: C#CCOc1ccc2ncnc(Nc3cccc(CNC(=O)CCl)c3)c2c1 was tested. Which growth did it give?
Answer: 35.2% [8.25 µM]

Question: How did the growth turn out when CCOC(=O)c1c(C)nc2c(c1N)CC(=O)N2Cc1cc(F)cc(Cl)c1 was run?
Answer: 79.1%

Question: With O=c1oc2ccc(Cl)cc2c(=O)n1-c1cc(C(F)(F)F)cc(C(F)(F)F)c1 as the compound, how does the growth read?
Answer: -20.6% (active)

Question: How did the growth turn out when C[C@@H](CO)[C@@H]1CCC=C2CC[C@]3(C)[C@H](CC[C@@H]4[C@@]5(C)CCCNC(C)(C)[C@@H]5CC[C@]43C)[C@H]21 was run?
Answer: -6.22% (active)

Question: CC(C)CC1NC(=O)C(CC(C)C)N(CO)C1=O (configuration not stated) was tested. Which growth did it give?
Answer: 106%

Question: With O=C(CCCCC(=O)N/N=C\c1ccccc1O)N/N=C\c1ccccc1O as the compound, how does the growth read?
Answer: 4.44% (active)

Question: Nc1ccc(-c2nn3c(CCC(=O)c4nc5ncccc5[nH]4)nnc3s2)c(O)c1 was tested. Which growth did it give?
Answer: 107%

Question: For O=C(c1ccccc1)C1OC1c1ccc([N+](=O)[O-])cc1 (configuration not stated), which growth is on record?
Answer: 61.6%

Question: How did the growth turn out when N=C(N)N=Nc1ccc(O)cc1 was run?
Answer: 69% [100 µM]

Question: With C[C@@H](O)[C@H]1C(=O)N2C(C(=O)O)=C(SCCN=CN)C[C@H]12 as the compound, how does the growth read?
Answer: 19.1%

Question: How did the growth turn out when CC(=O)N(C)c1ccc(Nc2cc(C)[nH]c3ccc4ncnc4c23)cc1 was run?
Answer: 21.3%

Question: How did the growth turn out when Cc1[nH]c2ccc(F)cc2c1CCNC(=O)C1CCN(C(=O)c2ccccc2)CC1 was run?
Answer: 102% [25 µM]

Question: With CCN(CC)c1nc(SCc2ccccc2Cl)ncc1C as the compound, how does the growth read?
Answer: 89.7%

Question: With Cc1ccc(-c2nc3nc(-c4ccc(F)cc4)nc(N4CCNCC4)c3o2)cc1 as the compound, how does the growth read?
Answer: -69.1% (active)

Question: For COc1ccc(-c2nc(N/N=C/c3c[nH]c4ccccc34)nc(N3CCOCC3)c2C#N)cc1, which growth is on record?
Answer: 47.9%

Question: With Cc1sc2nc(NCCc3c[nH]c4ccc(Cl)cc34)[nH]c(=O)c2c1C as the compound, how does the growth read?
Answer: 7.05% (active)

Question: CC(=O)Oc1c(C)c(C)c2c(c1C)CCC(C)(CC(=O)OCCCCCCCCCCC[P+](c1ccccc1)(c1ccccc1)c1ccccc1)O2 (configuration not stated) was tested. Which growth did it give?
Answer: -34.8% (active)

Question: With CCN(CC)CCCC(C)Nc1c2ccc(Cl)cc2nc2ccc(O)cc12 (configuration not stated) as the compound, how does the growth read?
Answer: 45.7%

Question: For Cc1ccc2nc(SCC(=O)Nc3ccc(-c4nc5ccccc5s4)c(Cl)c3)[nH]c2c1, which growth is on record?
Answer: 111%
